{"source": "PubChem BioAssay (Tox21)", "note": "Records with an inconclusive call do not appear. Where a call stands in place of a potency, no number is given. Activity calls are given as the source filed them. Calls come from the whole dose curve; as a rule, active = well fitted activation curve with a large enough effect in the repeat runs; inconclusive = weak or mixed curves; inactive = flat fitted curve, though single readings scatter.", "data": [{"assay": "Caspase-3/7 induction in HepG2 cells by small molecules, qHTS assay (AID 1346978); note: nearly all actives have a fitted effect of over 15% in size", "settings": "HepG2 caspase-3/7 activation, Caspase-Glo luminescence, 17 h; series mostly up to 92.4 µM; caspase activation: at the top concentration", "excerpt": "National Center for Advancing Translational Sciences [NCATS] NIH Chemical Genomics Center [NCGC] U.S. Environmental Protection Agency [EPA] National Institutes of Environmental Health Sciences [NIEHS] National Toxicology Program [NTP] Assay overview: Apoptosis is a process of programmed cell death and plays a central role in the development of multicellular organisms. It is a highly regulated process and induces cell death by activating caspases, which are the members of cysteine aspartic acid-specific protease (caspase) family. Caspases involved in apoptosis are classified by their mechanism of action as initiator caspases (caspase-2, -8, -9 and -10) and executioner caspases (caspase-3, -6, and -7). Inhibition of apoptosis results in number of cancers, autoimmune diseases, inflammatory diseases and viral infection. To identify small molecule compounds that induce apoptosis, a homogeneous, luminescent Caspase-Glo 3/7 assay was used. Wild type HepG2 cells were used to screen Tox21 libraries for identifying caspase-3/7 activity inducers.\nAssay Protocol Summary: HepG2 cells were dispensed at 2,000 per well in 5uL of culture medium into white solid bottom 1536-well plates (Corning Life Sciences, Corning, NY) using a Multidrop Combi (Thermo Scientific, Waltham, MA) dispenser. The assay plates were incubated at 37 C and 5% CO2 for 5hr, and then 23nL of compounds dissolved in DMSO and positive control were transferred using a Pintool station (Wako, San Diego, CA). The assay plates were incubated at 37C and 5% CO2 for 17hr. For caspase-3/7 activity read, 4uL of Caspase-Glo 3/7 reagent (Promega Corporation, Madison, WI) was added to each well of the assay plates using Flying Reagent Dispenser (FRD, Aurora Discovery, San Diego, CA) and incubated the assay plates at room temperature for 30min. The luminescence signal was quantified using a ViewLux plate reader (Perkin Elmer, Shelton, CT).", "values": [{"smiles": "Cc1ccc([N+](=O)[O-])cc1S(=O)(=O)O", "Potency": "inactive"}, {"smiles": "CCOC(=O)c1ccc(N)cc1", "Potency": "inactive"}, {"smiles": "Clc1ccccn1", "Potency": "inactive"}, {"smiles": "OCc1ccccc1", "Potency": "inactive"}, {"smiles": "CC1(C)CC(N)CC(C)(CN)C1", "note": "(stereo not given)", "Potency": "inactive"}, {"smiles": "C[C@]12CC[C@@H]3c4ccc(O)cc4CC[C@H]3[C@@H]1C[C@@H](O)[C@@H]2O", "Potency": "inactive"}, {"smiles": "O=C1C(c2[nH]c3ccccc3c2O)=Nc2ccccc21", "Potency": "inactive"}, {"smiles": "CC1(C)NC(=O)NC1=O", "Potency": "inactive"}, {"smiles": "OCc1cccc(Oc2ccccc2)c1", "Potency": "inactive"}, {"smiles": "CC(C)CC(=O)CC(C)CC(C)C", "note": "(stereo not given)", "Potency": "inactive"}, {"smiles": "CCOC(=O)n1ccn(C)c1=S", "Potency": "inactive"}, {"smiles": "CC(C)=CCl", "Potency": "inactive"}, {"smiles": "CC(O)CC(C)(C)O", "note": "(stereo not given)", "Potency": "inactive"}, {"smiles": "CCNC(=S)NCC", "Potency": "inactive"}, {"smiles": "C=C(C)[C@H]1CC=C(C)C(=O)C1", "Potency": "inactive"}, {"smiles": "CCCCCCCO", "Potency": "inactive"}, {"smiles": "OC1C(O)C(O)C(O)C(O)C1O", "note": "(stereo not given)", "Potency": "inactive"}, {"smiles": "CN(C)c1ccc(O)c2c1C[C@H]1C[C@H]3[C@H](N(C)C)C(=O)C(C(N)=O)=C(O)[C@@]3(O)C(=O)C1=C2O", "Potency": "inactive"}, {"smiles": "CC(=O)CCC=C(C)C", "Potency": "inactive"}, {"smiles": "CCO[Si](CCC#N)(OCC)OCC", "Potency": "inactive"}, {"smiles": "CCO[Si](CCCN)(OCC)OCC", "Potency": "inactive"}, {"smiles": "CN1C(=O)CC[C@H]1c1cccnc1", "Potency": "inactive"}, {"smiles": "C=CCCCCCCCCC(=O)O", "Potency": "inactive"}, {"smiles": "O=C(O)c1ccccc1C(=O)O", "Potency": "inactive"}, {"smiles": "NCCNCCN", "Potency": "inactive"}, {"smiles": "O=C(O)c1cc2ccccc2cc1O", "Potency": "inactive"}, {"smiles": "O=C(O)c1ccc(C(=O)O)c(C(=O)O)c1", "Potency": "inactive"}, {"smiles": "CC(C)OC(=O)COc1ccc(Cl)cc1Cl", "Potency": "inactive"}, {"smiles": "CCCCCCCC=O", "Potency": "inactive"}, {"smiles": "CCCCCCC=O", "Potency": "inactive"}, {"smiles": "CN(C)CCOC(=O)COc1ccc(Cl)cc1", "Potency": "inactive"}, {"smiles": "O=C1CCCC1", "Potency": "inactive"}, {"smiles": "c1ccc(Oc2ccccc2)cc1", "Potency": "inactive"}, {"smiles": "N[C@H](Cc1c[nH]c2ccccc12)C(=O)O", "Potency": "inactive"}, {"smiles": "Cc1ccc2ncccc2c1", "Potency": "inactive"}, {"smiles": "Brc1ccc(Br)c(Br)c1", "caspase activation": "-1.58% (inactive)"}, {"smiles": "CC(C)(C#N)c1cc(Cn2cncn2)cc(C(C)(C)C#N)c1", "Potency": "inactive"}, {"smiles": "C=C(C)CNCC", "Potency": "inactive"}, {"smiles": "O=C1c2ccccc2CCc2ccccc21", "Potency": "inactive"}, {"smiles": "NC(=S)NNC(N)=S", "Potency": "inactive"}]}]}
